Test results published in PubChem BioAssay (EPA / NIEHS).
Active and inactive are the calls of the source. Rule for the calls: active = hit-call score of the fitted dose curve at least 0.9, where 1 is the maximum; inactive = score below 0.9.

Legend:
[1] = read-out: Transforming growth factor beta 1 (TGFb1), TGFB1 (gene 7040); assay: BSK_KF3CT_TGFb1: BioMAP Diversity Plus: KF3CT Assay for Transforming growth factor beta 1 (TGFb1) Biomarker Activity (AID 2283072); conditions: primary human keratinocytes with fibroblasts; actives raise or lower the signal
Method in brief: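 Read-out: ELISA for TGF-b1 in keratinocyte/foreskin fibroblast human skin co-culture, 24 h after dosing; bidirectional curve fit vs DMSO baseline; gain or loss of signal scored.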

[2] = read-out: C-C motif chemokine 2 (Homo sapiens) (UniProt P13500); assay: BSK_KF3CT_MCP1: BioMAP Diversity Plus: KF3CT Assay for Monocyte Chemoattractant Protein 1 (MCP1/CCL2) Biomarker Activity (AID 2283073); conditions: primary human keratinocytes with fibroblasts; actives raise or lower the signal
Method in brief: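 Keratinocytes and foreskin fibroblasts were co-cultured, dosed with chemical, and sampled 24 h later. MCP-1 was quantified by ELISA, and the endpoint was analyzed with bidirectional fitting using DMSO as negative control.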

[3] = read-out: urokinase plasminogen activator (uPA), PLAU (gene 5328); assay: BSK_KF3CT_uPA: BioMAP Diversity Plus: KF3CT Assay for urokinase plasminogen activator (uPA) Biomarker Activity (AID 2283075); conditions: primary human keratinocytes with fibroblasts; actives raise or lower the signal
Method in brief: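 Skin co-culture (keratinocytes + foreskin fibroblasts), human primary; 24 h post-dose; uPA by ELISA; gain/loss fit vs DMSO baseline.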

CD40, CD40 (gene 958) = assay: BSK_LPS_CD40: BioMAP Diversity Plus: LPS Assay for CD40 Biomarker Activity (AID 2283076); conditions: primary human HUVEC with PBMC; actives raise or lower the signal
Method in brief: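 CD40 signal, measured by ELISA, is fitted in both directions relative to DMSO vehicle. The system is an LPS-driven human vascular primary co-culture of endothelial cells and PBMC, sampled 24 h after compound addition.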

[4] = read-out: Interleukin-8 (IL8), CXCL8 (gene 3576); assay: BSK_LPS_IL8: BioMAP Diversity Plus: LPS Assay for Interleukin-8 (IL8) Biomarker Activity (AID 2283078); conditions: primary human HUVEC with PBMC; actives raise or lower the signal
Method in brief: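 Endothelial cells and PBMC from human donors are co-cultured, treated with chemicals and LPS, then assayed for IL-8 by ELISA after 24 h. Parallel SRB staining (0.1% SRB after 10% TCA fixation, 560 nm) flags cytotoxicity.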

[5] = BSK_LPS_SRB: Viability Assessment in the BioMAP Diversity Plus: LPS Assay (AID 2283079); conditions: primary human HUVEC with PBMC;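 note: total protein by sulforhodamine B absorbance as a cytotoxicity measure; measured one day after compound addition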
Method in brief: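 Overt cytotoxicity was gauged by sulforhodamine B total-protein staining in a primary human vascular endothelial and mononuclear cell co-culture 24 h post-dosing. Activity was fitted in both directions relative to DMSO.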

[6] = read-out: Interleukin-1 alpha (IL1a), IL1A (gene 3552); assay: BSK_LPS_IL1a: BioMAP Diversity Plus: LPS Assay for Interleukin-1 alpha (IL1a) Biomarker Activity (AID 2283080); conditions: primary human HUVEC with PBMC; actives raise or lower the signal
Method in brief: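 Measured: IL-1 alpha via ELISA at 24 h in LPS-activated human umbilical vein endothelium–PBMC co-culture. Baseline: DMSO, bidirectional fitting.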

[7] = read-out: Monocyte Chemoattractant Protein-1 (MCP1), CCL2 (gene 6347); assay: BSK_LPS_MCP1: BioMAP Diversity Plus: LPS Assay for Monocyte Chemoattractant Protein-1 (MCP1) Biomarker Activity (AID 2283081); conditions: primary human HUVEC with PBMC; actives raise or lower the signal;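 for AC50: secreted MCP-1 protein quantified by ELISA in culture supernatant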
Method in brief: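 LPS-stimulated HUVEC/PBMC co-culture; chemical, 24 h; MCP-1 by ELISA; bidirectional fit vs DMSO; cytotoxicity via SRB (0.1% stain, 10% TCA fix, 560 nm) in parallel wells.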

[8] = read-out: Matrix Metallopeptidase 9 (MMP9), MMP9 (gene 4318); assay: BSK_KF3CT_MMP9: BioMAP Diversity Plus: KF3CT Assay for Matrix Metallopeptidase 9 (MMP9) Biomarker Activity (AID 2283074); conditions: primary human keratinocytes with fibroblasts; actives raise or lower the signal
Method in brief: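 ELISA read-out of MMP-9 at 24 h post-dosing in a co-culture of human skin keratinocytes and foreskin fibroblasts. Gain or loss of signal was fitted in both directions against DMSO.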

[9] = read-out: E-selectin (Homo sapiens) (UniProt P16581); assay: BSK_LPS_Eselectin: BioMAP Diversity Plus: LPS Assay for Eselectin Biomarker Activity (AID 2283077); conditions: primary human HUVEC with PBMC; actives raise or lower the signal
Method in brief: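 Signal of E-selectin, detected by ELISA, served as the endpoint; cells were umbilical vein endothelium with PBMC, read 24 h after treatment. DMSO defined baseline, and both increases and decreases were fitted.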

Measured: AC50

E-selectin (Homo sapiens), sequence (P16581 whole entry, looked up): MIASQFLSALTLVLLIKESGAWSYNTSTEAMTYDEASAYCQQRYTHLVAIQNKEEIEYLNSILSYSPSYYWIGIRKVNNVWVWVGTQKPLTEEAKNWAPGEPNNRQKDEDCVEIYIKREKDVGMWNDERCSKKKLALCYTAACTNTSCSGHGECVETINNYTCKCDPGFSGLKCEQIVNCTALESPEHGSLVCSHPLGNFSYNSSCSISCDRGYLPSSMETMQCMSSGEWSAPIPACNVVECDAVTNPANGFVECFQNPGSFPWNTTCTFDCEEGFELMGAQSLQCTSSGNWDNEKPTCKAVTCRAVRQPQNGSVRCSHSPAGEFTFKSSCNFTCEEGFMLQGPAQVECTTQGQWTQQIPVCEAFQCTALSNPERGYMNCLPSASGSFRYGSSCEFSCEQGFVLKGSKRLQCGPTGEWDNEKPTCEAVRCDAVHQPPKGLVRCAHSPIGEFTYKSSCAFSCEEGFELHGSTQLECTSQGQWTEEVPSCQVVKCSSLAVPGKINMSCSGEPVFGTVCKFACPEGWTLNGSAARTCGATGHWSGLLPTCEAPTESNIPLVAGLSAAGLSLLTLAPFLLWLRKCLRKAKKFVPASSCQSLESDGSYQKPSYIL

c1ccc2[nH]c(-c3cscn3)nc2c1
not listed: [8] | [9]
inactive: all other assays above

COC(=O)c1c(Cl)nn(C)c1S(=O)(=O)NC(=O)Nc1nc(OC)cc(OC)n1
not listed: [8] | [9]
inactive: all other assays above

S=C(S)NCCNC(=S)S.[Mn+2].[S-]C([S-])=NCCN=C([S-])[S-].[Zn+2]
not listed: [8] | [9]
inactive: all other assays above

C=CCOC(Cn1ccnc1)c1ccc(Cl)cc1Cl (stereo unspecified)
active: CD40, CD40 (gene 958) 22.2 µM
not listed: [8] | [9]
inactive: all other assays above

CC(C)CCCCCCc1ccc(O)cc1
active: [1] 5.58 µM | [2] 8.65 µM | [3] 9.65 µM | CD40, CD40 (gene 958) 9.28 µM | [5] 13.8 µM | [6] 6.77 µM

COCCO
not listed: [2]
inactive: all other assays above

Cc1nn(C)c(Oc2ccccc2)c1C=NOCc1ccc(C(=O)OC(C)(C)C)cc1
inactive: [1] | [3]
active: [2] 12.7 µM | [4] 8.08 µM | [5] 12.6 µM | [6] 13.2 µM | [7] 17.5 µM

CC1(C)C(C=C(Cl)Cl)C1C(=O)OCc1cccc(Oc2ccccc2)c1 (stereo unspecified)
active: [4] 10 µM | [5] 6.14 µM
not listed: [8] | [9]
inactive: all other assays above

CCCOC(=O)c1ccc(C(=O)OCCC)nc1
active: [7] 1.84 µM
not listed: [8] | [9]
inactive: all other assays above

COC(=O)c1cccc(C)c1S(=O)(=O)NC(=O)Nc1nc(OCC(F)(F)F)nc(N(C)C)n1
not listed: [8] | [9]
inactive: all other assays above

C[C@]12C[C@H](O)[C@H]3[C@@H](CCC4=CC(=O)CC[C@@]43C)[C@@H]1CC[C@@H]2C(=O)CO
not listed: [8] | [9]
inactive: all other assays above

O=C(c1ccccc1)C1CCCCC1
not listed: [8] | [9]
inactive: all other assays above

N[C@@H](Cc1cc(I)c(Oc2ccc(O)c(I)c2)c(I)c1)C(=O)O
not listed: [8] | [9]
inactive: all other assays above

O=C(c1ccc(O)cc1O)c1ccc(O)cc1O
not listed: [8] | [9]
inactive: all other assays above

CCN(CC)C(=O)c1cccc(C)c1
not listed: [8] | [9]
inactive: all other assays above

CC(C)(c1ccc(O)cc1)c1ccc(O)cc1
not listed: [8] | [9]
inactive: all other assays above
